Measured values published in PubChem BioAssay AID1159580 (chemical genetic matrix, 2015).
In all, about 5,500 compounds went through this assay and about 2,000 (36%) were called active. Another 18% or so got no clear call; they are omitted. Cut-off read from the data, not from the text of the source: active = normalized growth mostly below about 0.91 (no sharp cut-off); inconclusive = no clear call, values can overlap the other calls; inactive = mostly above about 0.92. Some of the results follow.

Assay: chemical genetic growth profiling, strain panel (AID 1159580);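 note: tested at 20 µM; growth read once vehicle control cultures reached saturation at 30 °C; 1 = growth at the plate median or of vehicle wells; lower values mean less growth of the strain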
Settings: growth OD

Measured: normalized growth

COc1cc(OC)c2c(=O)c(O)c(-c3ccc(OC)c(OC)c3)oc2c1
inactive: S. cerevisiae deletion strains, locus YKL068W, hits give low values 0.994 | S. cerevisiae deletion strains, locus YKL085W, strain MDH1 (second series), hits give low values 1.05 | S. cerevisiae deletion strains, locus YKL085W, strain MDH1, hits give low values 1.05 | S. cerevisiae deletion strains, locus YKL160W, strain elf1, hits give low values 0.922 | S. cerevisiae deletion strains, locus YKR026C, strain gcn3, hits give low values 0.959 | S. cerevisiae deletion strains, locus YKR091W, strain srl3, hits give low values 0.953 | S. cerevisiae deletion strains, locus YLL001W, strain dnm1, hits give low values 0.906 | S. cerevisiae deletion strains, locus YLL026W, hits give low values 0.972 | S. cerevisiae deletion strains, locus YLL041C, strain sdh2, hits give low values 0.933 | S. cerevisiae deletion strains, locus YLR102C, strain apc9, hits give low values 0.929 | S. cerevisiae deletion strains, locus YLR113W, strain HOG1, hits give low values 0.944 | S. cerevisiae deletion strains, locus YLR258W, strain gsy2, hits give low values 0.917 | S. cerevisiae deletion strains, locus YLR370C, strain arc18, hits give low values 0.967 | S. cerevisiae deletion strains, locus YLR384C, strain iki3, hits give low values 0.942 | S. cerevisiae deletion strains, locus YML032C, strain rad52, hits give low values 0.91 | S. cerevisiae deletion strains, locus YML120C, strain ndi1, hits give low values 0.948 | S. cerevisiae deletion strains, locus YMR078C, strain ctf18, hits give low values 0.957 | S. cerevisiae deletion strains, locus YMR125W, strain sto1, hits give low values 0.982 | S. cerevisiae deletion strains, locus YMR129W, hits give low values 0.954 | S. cerevisiae deletion strains, locus YMR231W, strain pep5, hits give low values 0.973 | S. cerevisiae deletion strains, locus YNL071W, strain lat1, hits give low values 0.975 | S. cerevisiae deletion strains, locus YNL183C, strain NPR1, hits give low values 0.941 | S. cerevisiae deletion strains, locus YNL248C, strain rpa49, hits give low values 0.951 | S. cerevisiae deletion strains, locus YNL250W, strain rad50, hits give low values 1.01 | S. cerevisiae deletion strains, locus YNL271C, strain bni1, hits give low values 0.922 | S. cerevisiae deletion strains, locus YNL298W, strain CLA4, hits give low values 0.975 | S. cerevisiae deletion strains, locus YNL322C, strain KRE1 (second series), hits give low values 0.961 | S. cerevisiae deletion strains, locus YNR049C, strain mso1, hits give low values 0.968 | S. cerevisiae deletion strains, locus YOL012C, strain htz1 0.232 | S. cerevisiae deletion strains, locus YOR001W, strain rrp6, hits give low values 0.922 | S. cerevisiae deletion strains, locus YOR070C, strain gyp1, hits give low values 0.968 | S. cerevisiae deletion strains, locus YOR080W, strain dia2, hits give low values 0.942 | S. cerevisiae deletion strains, locus YOR231W, strain MKK1, hits give low values 0.991 | S. cerevisiae deletion strains, locus YOR265W, strain rbl2, hits give low values 0.94 | S. cerevisiae deletion strains, locus YOR316C, strain cot1, hits give low values 0.938 | S. cerevisiae deletion strains, locus YPL078C, strain atp4, hits give low values 0.958 | S. cerevisiae deletion strains, locus YPL256C, strain CLN2, hits give low values 0.969 | S. cerevisiae deletion strains, locus YPR119W, strain clb2, hits give low values 0.97 | S. cerevisiae deletion strains, locus YPR141C, strain kar3, hits give low values 0.996
active: S. cerevisiae deletion strains, locus YKL009W, strain mrt4, hits give low values 1.45 [resistant] | S. cerevisiae deletion strains, locus YKL190W, strain CNB1, hits give low values 0.202 | S. cerevisiae deletion strains, locus YKR001C, strain vps1, hits give low values 0.738 | S. cerevisiae deletion strains, locus YLR027C, strain aat2, hits give low values 0.92 | S. cerevisiae deletion strains, locus YLR039C, strain RIC1, hits give low values 0.227 | S. cerevisiae deletion strains, locus YLR058C, strain SHM2, hits give low values 0.295 | S. cerevisiae deletion strains, locus YLR221C, strain rsa3, hits give low values 0.865 | S. cerevisiae deletion strains, locus YLR262C, strain YPT6 (second series), hits give low values 0.655 | S. cerevisiae deletion strains, locus YLR262C, strain YPT6, hits give low values 0.374 | S. cerevisiae deletion strains, locus YLR268W, strain sec22, hits give low values 0.558 | S. cerevisiae deletion strains, locus YLR320W, strain mms22, hits give low values 0.853 | S. cerevisiae deletion strains, locus YLR342W, strain FKS1 (second series), hits give low values 0.341 | S. cerevisiae deletion strains, locus YLR342W, strain FKS1, hits give low values 0.875 | S. cerevisiae deletion strains, locus YLR357W, strain rsc2, hits give low values 0.705 | S. cerevisiae deletion strains, locus YLR371W, strain rom2, hits give low values 0.645 | S. cerevisiae deletion strains, locus YLR418C, strain cdc73, hits give low values 0.559 | S. cerevisiae deletion strains, locus YML016C, strain PPZ1, hits give low values 0.155 | S. cerevisiae deletion strains, locus YML124C, strain tub3, hits give low values 0.845 | S. cerevisiae deletion strains, locus YMR058W, strain fet3, hits give low values 0.35 | S. cerevisiae deletion strains, locus YMR205C, strain PFK2, hits give low values 0.696 | S. cerevisiae deletion strains, locus YMR223W, strain ubp8, hits give low values 0.759 | S. cerevisiae deletion strains, locus YMR307W, strain GAS1, hits give low values 0.381 | S. cerevisiae deletion strains, locus YNL067W, strain RPL9B, hits give low values 0.438 | S. cerevisiae deletion strains, locus YNL153C, strain GIM3, hits give low values 0.446 | S. cerevisiae deletion strains, locus YNL209W, strain ssb2, hits give low values 0.572 | S. cerevisiae deletion strains, locus YNL233W, strain BNI4, hits give low values 0.601 | S. cerevisiae deletion strains, locus YNL307C, strain MCK1, hits give low values 0.893 | S. cerevisiae deletion strains, locus YNR052C, strain pop2, hits give low values 0.761 | S. cerevisiae deletion strains, locus YOL147C, strain pex11, hits give low values 0.813 | S. cerevisiae deletion strains, locus YOR061W, strain CKA2, hits give low values 0.285 | S. cerevisiae deletion strains, locus YOR069W, strain VPS5, hits give low values 0.458 | S. cerevisiae deletion strains, locus YOR083W, strain WHI5, hits give low values 0.884 | S. cerevisiae deletion strains, locus YOR106W, strain vam3, hits give low values 0.616 | S. cerevisiae deletion strains, locus YOR136W, strain idh2, hits give low values 0.871 | S. cerevisiae deletion strains, locus YOR144C, strain elg1, hits give low values 0.788 | S. cerevisiae deletion strains, locus YOR184W, strain ser1, hits give low values 0.683 | S. cerevisiae deletion strains, locus YOR270C, strain vph1, hits give low values 0.716 | S. cerevisiae deletion strains, locus YOR290C, strain snf2, hits give low values 0.817 | S. cerevisiae deletion strains, locus YPL051W, strain arl3, hits give low values 0.763 | S. cerevisiae deletion strains, locus YPL106C, strain sse1, hits give low values 0.784 | S. cerevisiae deletion strains, locus YPL240C, strain hsp82, hits give low values 0.92 | S. cerevisiae deletion strains, locus YPL241C, strain CIN2, hits give low values 0.506 | S. cerevisiae deletion strains, locus YPR163C, strain tif3, hits give low values 0.838 | S. cerevisiae deletion strains, locus YPR167C, strain met16, hits give low values 0.78 | S. cerevisiae deletion strains, strain wtn01, hits give low values 0.66 | S. cerevisiae strains, strain wild type, hits give low values 0.102
